In PubChem BioAssay (NCI):
The panel holds about 79,000 compounds, 15% with a hit somewhere; the sample as a whole holds those more often. Activity calls are given as the source filed them. No stated cut-off is given here; in the data, active means growth inhibition above about 70%; inactive means the rest. Where a SMILES comes first, the peptide text is derived from it. Bridges are numbered along the chain shown (N, C = ends). Roman numbers before positions name the chains, in order. The star is where a group is joined. Cbz = O=C(OCc1ccccc1)*

Experiments:
[1] = NCI Yeast Anticancer Drug Screen. Data for the rad50 strain (AID 155);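 further: 0% = growth of vehicle-only cultures of the same strain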; conditions: S. cerevisiae rad50 strain growth inhibition; at 50.0 µM; active compounds read high
Outline: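 Genetically altered yeast (DNA repair pathway); compound treatment; growth inhibition vs vehicle ctrl.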

[2] = NCI Yeast Anticancer Drug Screen. Data for the mec2-1 strain (AID 157); conditions: S. cerevisiae mec2-1 strain, at 50.0 µM, active compounds read high
Outline: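 Readout is yeast growth inhibition, normalised to vehicle-treated controls, in the mec2-1 strain exposed to compound.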

[3] = NCI Yeast Anticancer Drug Screen. Data for the sgs1 mgt1 strain (AID 161);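 further: 0% = growth of cultures given vehicle only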; conditions: S. cerevisiae sgs1 mgt1 strain, at 50.0 µM, active compounds read high
Outline: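 Percent growth inhibition was derived by comparing compound-exposed mutant yeast with vehicle-exposed cultures. The strain carries alterations in DNA damage repair.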

[4] = NCI Yeast Anticancer Drug Screen. Data for the cln2 rad14 strain (AID 165);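 further: 0% = growth equal to vehicle treated cultures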; conditions: S. cerevisiae cln2 rad14 strain, at 50.0 µM, active compounds read high
Outline: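 Relative to vehicle controls, growth inhibition of compound-treated cln2 rad14 yeast was recorded.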

[5] = NCI Yeast Anticancer Drug Screen. Data for the bub3 strain (AID 167); conditions: S. cerevisiae bub3 mutant strain, at 50.0 µM, active compounds read high
Outline: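 Yeast carrying a defined mutation is treated with each compound, and growth is compared with that of vehicle-exposed cells to give inhibition.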

[6] = NCI Yeast Anticancer Drug Screen. Data for the mlh1 rad18 strain (AID 175); conditions: S. cerevisiae mlh1 rad18 strain growth inhibition; at 50.0 µM; active compounds read high
Outline: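 Test agents were incubated with a yeast strain of defined genotype (DNA damage repair defect). Inhibition of growth was derived by comparison with vehicle-exposed cultures.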

Measured: growth inhibition

O=S(=O)(Nc1nc2ccccc2nc1Nc1cccc2ccccc12)c1ccccc1
inactive: [1] -1.3% | [2] -5.05% | [3] 3.8% | [4] -13.5% | [5] -10.9% | [6] -26.4%

CCCCCCCCCCCCC/C=C/CC(CC(=O)Nc1ccc(-n2c(=O)cc(C)n2C)cc1)C(=O)O (stereo not given)
inactive: [1] 3.75% | [2] -24.1% | [3] 13.1% | [4] 21.2% | [5] 20.6% | [6] 5.65%

O=C(CC(C(=O)c1cccs1)c1ccsc1)c1ccsc1 (stereo not given)
inactive: [1] -14% | [2] -50.2% | [3] -4.4% | [4] 7.55% | [5] 25.2% | [6] -25.6%

C=CCNC(=O)N(CCCC(NC(C)=O)C(=O)NCc1ccccc1)Cc1ccccc1 (stereo not given)
inactive: [1] 2.5% | [2] -2.85% | [3] -8.85% | [4] 26.4% | [5] -5.25% | [6] -10.2%

O=C1N(c2ccccc2)C(=O)C2(SC=NN2Cc2ccccc2)N1c1ccccc1 (stereo not given)
inactive: [1] -7% | [2] 2% | [3] -18.6% | [4] 8.2% | [5] 11.8% | [6] 10.7%

CC1(C(=O)O)CCCC1C(CCC(=O)O)C(=O)O (stereo not given)
inactive: [1] -13.8% | [2] 15.1% | [3] 0.55% | [4] -19.6% | [5] -6.9% | [6] -35.1%

Cc1ccc(C(=O)/C=C/c2ccc3c(c2)OCO3)c(C)c1
inactive: [1] 39.9% | [2] 21.8% | [3] 52.6% | [4] -6.7% | [5] 47.5% | [6] 33.3%

Cc1nc(C)c(N2CCN(C(=O)NC(CCC(=O)O)C(=O)O)CC2)c(=O)[nH]1 (stereo not given)
inactive: [1] -80.7% | [2] 8.95% | [3] -28.3% | [4] 18.4% | [5] -1.25% | [6] -40.6%

COc1ccccc1NC(=O)C(CC(C(=O)Nc1ccccc1OC)/C(C)=N/NC(=O)c1ccccc1O)/C(C)=N/NC(=O)c1ccccc1O (stereo not given)
inactive: [1] -27.8% | [2] -14.2% | [3] -28.2% | [4] 21.9% | [5] -3.55% | [6] -9.1%

CCCCNc1ccccc1
inactive: [1] 30.4% | [2] 6.3% | [3] 28.8% | [4] -21% | [5] -6.25% | [6] 42.5%

CC1(C)OC(C(F)(F)F)(C(F)(F)F)c2cc(C(C)(C)C)ccc2S1
inactive: [1] -26.9% | [2] -29.8% | [3] -12.7% | [4] -35.4% | [5] -1% | [6] -9.95%

CC1=CC(C)(C)Nc2ccccc21
inactive: [1] -0.25% | [2] -5.6% | [3] -8.95% | [4] -3.95% | [5] 6.95% | [6] 8.45%

O=C(NNC(=O)c1cccc(F)c1)c1ccccc1
inactive: [1] -25.8% | [2] -4.25% | [3] -22.9% | [4] -6.05% | [5] -12.8% | [6] 5.2%

O=C(O)c1ccc(S(=O)(=O)N=Nc2c(O)[nH]c3ccccc23)cc1
inactive: [1] -6.6% | [2] -5.2% | [3] -35% | [4] -1.15% | [5] -37% | [6] -7.45%

COc1ccc(/C=N/O)cc1OC
inactive: [1] -1.8% | [2] 14.8% | [3] -2.15% | [4] 11.8% | [5] 10.9% | [6] 5.95%

CCCCN=C(C)CC(=O)CC(=O)c1ccccc1
inactive: [1] 30.3% | [2] 23.1% | [3] 44.4% | [4] -53.6% | [5] 22.4% | [6] 33.9%

COC1=Cc2nc3ccccc3nc2OC1(C)C
inactive: [1] -13.2% | [2] 3.15% | [3] 10.6% | [4] -16.4% | [5] 17.8% | [6] 3.75%

CC(c1ccccc1)C(C)c1ccccc1 (stereo not given)
inactive: [1] 12.7% | [2] -10.2% | [3] -16.6% | [4] -72.5% | [5] 7.6% | [6] -8.65%

COc1ccc(CCN2CN=C(Sc3ccc([N+](=O)[O-])cc3Cl)NC2)cc1OC
inactive: [1] 11% | [2] -11.2% | [3] 7.55% | [4] 10% | [5] 21.9% | [6] 11.1%

CN(C)CCC(C(N)=O)c1ccccc1 (stereo not given)
inactive: [1] 36.1% | [2] -1.7% | [3] -3.7% | [4] 38.9% | [5] -5.85% | [6] 18.1%

C=CCNCC(O)C(F)(F)C(F)(F)C(F)(F)C(F)(F)C(F)(F)C(F)(F)F (stereo not given)
inactive: [1] 22.5% | [2] 28.9% | [3] 32.1% | [4] -6.9% | [5] 7.55% | [6] 27.6%

O=C(/C=C\c1ccc([N+](=O)[O-])cc1)c1ccccc1
inactive: [1] -1.6% | [2] -6.1% | [3] -2.4% | [4] -28.3% | [5] -3.6% | [6] -16.2%

Cc1ccc(-n2c(C)n[nH]c2=O)cc1
inactive: [1] -10.7% | [2] -18% | [3] -9.8% | [4] 8% | [5] -4.3% | [6] 3.2%

Nc1nc(-c2ccccc2)nc2nc3[nH]c(=O)[nH]c(=O)c3nc12
inactive: [1] -12.3% | [2] 5.25% | [3] 22.8% | [4] 0.95% | [5] 19.1% | [6] 2.95%

Cc1cc(=O)n2nc(SCc3ccccc3)sc2n1
inactive: [1] 11.3% | [2] 8.2% | [3] 28.9% | [4] 1.9% | [5] 3.5% | [6] -8.95%

Clc1ccc(OCCBr)cc1
inactive: [1] 39.2% | [2] 27.9% | [3] 29.4% | [4] 19.9% | [5] 3.8% | [6] 25.6%

COc1ccc(/C=C2\C(=O)N(C(=O)c3ccc(NC(C)=O)cc3)N=C2C)cc1
inactive: [1] -27.6% | [2] -36.2% | [3] -39.2% | [4] -0.3% | [5] -20.9% | [6] -41.2%

N#C/C(=C1\SC(N=Nc2ccc(Cl)cc2)C(=O)N1c1ccccc1)c1nc2ccccc2[nH]1 (stereo not given)
inactive: [1] 6.6% | [2] 6.05% | [3] 6.75% | [4] -40.9% | [5] 3.05% | [6] -5.05%

S=C(NCc1ccc(Cl)c(Cl)c1)Nc1ccccc1
active: [1] 98% | [2] 99.2% | [3] 99% | [4] 98.2% | [5] 97.3% | [6] 98%

COc1cccc(C2CC(C)=Nc3c(ccc4c3C(=O)c3ccccc3C4=O)N2)c1O (stereo not given)
inactive: [1] 1.2% | [2] 17.9% | [3] 24.6% | [4] 7.8% | [5] 11.8% | [6] 14.8%

CC1CN(C(=S)Nc2ccccc2)CCN1c1ccccc1 (stereo not given)
inactive: [1] 4.15% | [2] -2.35% | [3] -4.15% | [4] -34.8% | [5] 9.3% | [6] -5.45%

CC(C)C(NC(=O)C(CSSCC(NC(=O)OCc1ccccc1)C(=O)NC(C(=O)O)C(C)C)NC(=O)OCc1ccccc1)C(=O)O (stereo not drawn) (I: Cbz-Cys-Val-OH / II: Cbz-Cys-Val-OH; disulfide I:1-II:1; configuration not given here)
inactive: [1] 1.4% | [2] 11.3% | [3] -3.75% | [4] -3.25% | [5] -1% | [6] 3.3%

NC(=O)c1csc(CCCCCCc2nc(C(N)=O)cs2)n1
inactive: [1] -13.8% | [2] -15.5% | [3] -5% | [4] 8.75% | [5] -21.2% | [6] -21.1%

COCn1c(C)c(C)c2c(=O)oc(=O)[nH]c21
inactive: [1] -23.2% | [2] 17.7% | [3] -30.6% | [4] -11.3% | [5] 16.6% | [6] -25.5%

COc1cc(N=Nc2ccc(S(=O)(=O)O)cc2)ccc1N=Nc1ccc2c(S(=O)(=O)O)cccc2c1O
inactive: [1] 15% | [2] -8.05% | [3] 14.3% | [4] 11.4% | [5] 5.8% | [6] 2.15%
